A selection: hits, their analogues and other compounds. The true share with any hit is near 6.1%.
D1 antagonist = antagonists of human D1 dopamine receptor; AID 504652; activity change, negative = inhibition, % at 10 µM; HEK293 TREx D1 cells, calcium flux, dopamine EC80; stronger effect = lower value; P21728; hit rate 3.2% among 360,000; in the data active = activity change below about -30%
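Tetracycline-induced HEK293 Trex D1 cells, force-coupled to calcium, dye-loaded; compounds added and read 180 s, then EC80 dopamine added and calcium flux tracked kinetically another 180 s.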
ERG-DNA inh = blocks human ERG Ets domain binding to DNA. P11308. fluorescence polarization, His-ERG Ets domain / labelled DNA. Potency, µM (doses to about 76.9 µM), usual class: inhibitors. hit rate 0.028% among 370,000. AID 624246; active = well fitted inhibition curve with a large enough effect in the polarisation, with a control signal flat; inconclusive = small, poorly fitted or top-dose-only effect, or effect the other way, or a change in a side signal; inactive = no such curve, though single readings can be large or run the other way; the % refers to the polarisation;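 note: polarization taken with two DNA probes labelled with fluorescein and Texas red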
Target sequence (P11308 whole entry, looked up, the tested form may be a part): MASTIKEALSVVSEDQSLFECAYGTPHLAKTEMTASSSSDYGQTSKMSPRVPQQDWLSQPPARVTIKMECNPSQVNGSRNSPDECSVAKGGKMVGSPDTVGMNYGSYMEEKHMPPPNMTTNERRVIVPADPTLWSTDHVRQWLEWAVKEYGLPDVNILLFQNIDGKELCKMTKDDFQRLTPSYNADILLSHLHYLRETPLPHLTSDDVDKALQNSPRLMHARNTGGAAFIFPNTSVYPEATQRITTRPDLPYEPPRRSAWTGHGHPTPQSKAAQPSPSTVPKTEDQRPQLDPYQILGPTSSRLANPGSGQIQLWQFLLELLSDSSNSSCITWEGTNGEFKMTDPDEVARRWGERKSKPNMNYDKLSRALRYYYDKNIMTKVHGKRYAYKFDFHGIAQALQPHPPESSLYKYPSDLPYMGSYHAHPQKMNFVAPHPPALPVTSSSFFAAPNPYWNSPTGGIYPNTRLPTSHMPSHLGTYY
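His-tagged ERG Ets domain (1 uM in the protein solution; 300mM KCl, 50mM Tris-HCl, 1mM EDTA, 1mM DTT, pH 7.5) received compound, then a probe mix of 5 nM fluorescein-DNA and 100nM Texas-615-DNA. Fluorescence polarization was read for both dyes.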
D1 agonist = agonists of human D1 dopamine receptor | P21728 | activation, % at 2 µM | hit rate 1% among 360,000 | HEK293 T-REx D1 cells, calcium flux, agonist mode; in the data active = activation above about 30%
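Tetracycline-induced HEK293 TREx D1 cells, force-coupled to calcium signalling, were dye-loaded with a no-wash calcium kit. Compound was pin-added after a 10 s baseline. Fluorescence was read kinetically at 1 cycle/s for 180 s, with calcium rises flagged as agonism.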
D3 ag = activates the human D3 dopamine receptor | P35462 | max activation, % | D3R DiscoveRx beta-arrestin cells, luminescence, 90 min | AID 652048 | hit rate 0.58% among 410,000; in the data active = max activation above about 30%
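Agonist mode: compounds and dopamine controls were applied to plated cells for 90 min at 37 degrees C after an overnight attachment at 1500 cells/well. Luminescent read-out followed 30 - 60 minutes at room temperature with DiscoveRx detection reagent.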
D1 PAM = enhances dopamine response at the human D1 receptor. P21728. HEK293 TREx D1 cells, calcium flux, dopamine EC20 potentiation. potentiation, % at 10 µM. hit rate 0.036% among 360,000; in the data active = potentiation above about 30%
D3 antag = D3 dopamine receptor (human) antagonism | max response, negative = inhibition, % | P35462 | hit rate 2.5% among 360,000 | D3R cells, DiscoveRx beta-arrestin luminescence, antagonist mode; stronger effect = lower value; in the data active = max response below about -50%; inconclusive = no clear call, values can overlap the other calls
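Cells plated overnight at 1500 cells/well, then exposed to library compounds with dopamine controls for 90 minutes at 37 degrees C. DiscoveRx reagent added for 30–60 minutes at room temperature; luminescence read, quantitative HTS format.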
Of the large screens only hits and unclear results are named; the others gave an inactive call; ! = a repeat was not active.

O=C1NC(CCc2ccccc2)C(=O)N1Cc1ccc(Br)cc1 (stereo unspecified)	D3 antag -71
COc1cc(/C=C/C(=O)Nc2cccnc2)cc(OC)c1OC	none
Cc1sc2ncnc(N3CCN(S(=O)(=O)c4ccc(F)cc4)CC3)c2c1C	none
COc1ccc(-n2ccnc(SCC(=O)NC3CCCCC3)c2=O)cc1	none
COc1ccc(/C=N/Nc2ncc(C(F)(F)F)cc2Cl)cc1OC	none
Cc1ccc(C(=O)Nc2ccccc2C(=O)O)cc1S(=O)(=O)Nc1ccccc1	none
COc1ccc(CC(=O)NC(C)c2nnc(SCC(=O)c3ccc(Br)cc3)n2C)cc1 (stereo unspecified)	D3 antag -56
Cc1ccsc1C(=O)Nc1nnc(-c2ccco2)o1	D3 antag -65
CCOCCCNCc1cc(Br)ccc1OCc1ccccc1	none
COc1cccc(CNC(=O)c2cc3oc4ccccc4c3n2C)c1OC	D1 antagonist -32
CCOC(=O)C1(CC2CC2)CCN(Cc2ccc3cccc(F)c3n2)CC1	D3 antag -96
CCN(CCNC(=O)c1cccc(N2CCCC2=O)c1)c1ccccc1	none
COc1ccccc1N1N=C(c2ccc([N+](=O)[O-])cc2)CC1c1ccccc1 (stereo unspecified)	D1 agonist 63
Cc1cc(Br)cn2c(Cc3ccccc3)c(-c3cccc(Cl)c3)nc12	D3 antag -60 (no result: D1 antagonist, ERG-DNA inh, D1 agonist, D1 PAM)
CC(=O)n1c(-c2ccccc2)c(CO)c2ccccc21	none
COc1ccc(Nc2nnc(-c3cc4c(ccc5ccccc54)oc3=O)s2)cc1	none (no result: D3 antag)
O=C(Nc1ccc(S(=O)(=O)N2CCOCC2)cc1)c1ccc(CN2CCc3ccccc3C2)cc1	D3 antag -54.2
COc1ccccc1N1CCN(CCN2C(=O)CC(=C3c4ccccc4-c4ccccc43)C2=O)CC1	D3 antag -75.5 (no result: D1 antagonist, D1 agonist, D1 PAM)
CCSC1=C(C#N)C(c2ccc(C)o2)CC(=O)N1 (stereo unspecified)	none
CSCCC(=O)N1CC[C@@H](N2CCN(c3ccccc3F)CC2)[C@H](O)C1	none
O=[N+]([O-])c1ccc(OCC(O)CN(CCO)CCO)cc1 (stereo unspecified)	D1 antagonist -35
CCOC(=O)c1c(NC(=O)c2nc(SCC)ncc2Cl)sc(C(C)=O)c1C	none (no result: D3 antag)
CC(C)(C)c1ccc(C(=O)Nc2nnc(C3=COCCO3)o2)cc1	D3 antag -71
NC(=O)c1c(NC(=O)c2ccncc2)sc2c1CCCC2	none
Cc1cc(OCC(=O)Nc2cnn(CCCC(=O)O)c2)ccc1Cl	none
COC(=O)c1c(NC(=O)c2cc(OC)c(OC)c(OC)c2Br)sc2c1CCC(C)C2 (stereo unspecified)	none (no result: D3 antag)
COc1cc2oc3ccc(C#Cc4ccc(N)cc4)cc3c(=O)c2cc1OC	none (no result: D1 antagonist, D1 agonist, D1 PAM)
O=C(NC(=S)NNC(=O)c1ccco1)c1ccc(Br)cc1	D1 agonist 47.2
COc1ccc([N+](=O)[O-])cc1NC(=O)C(C)N1CCCC1 (stereo unspecified)	D3 antag -62
CN(C)S(=O)(=O)c1cccc(NC(=O)c2ccc(COc3ccccc3)cc2)c1	none
Cc1ccc2nc(N(CCCN(C)C)C(=O)c3ccc(S(=O)(=O)N4CCCCCC4)cc3)sc2c1	D1 agonist 37.6
CC1CCN(C(=O)CCn2c(=O)oc3ccc(Cl)cc32)CC1	none (no result: D1 antagonist, ERG-DNA inh, D1 agonist, D1 PAM)
COC(=O)CN1C(=O)[C@H]2[C@@H](/C=C/c3ccccc3)N3C(=O)CN(Cc4ccccn4)C(=O)[C@@]3(Cc3ccccc3)[C@H]2C1=O	none (no result: D1 antagonist, D1 agonist, D1 PAM)
Cc1ccc(C(=O)Nc2sc(C(=O)N(C)C)c(C)c2C#N)cc1	none
Cc1nnc(SCc2cc(=O)n3c(C)cccc3n2)s1	none (no result: D3 antag)
CC(=O)Nc1ccc(-c2ccnc3c2CC(C)(C(=O)Nc2cccc(Oc4ccccc4)c2)O3)cc1 (stereo unspecified)	D3 antag -66 (no result: D1 antagonist, ERG-DNA inh, D1 agonist, D1 PAM)
CCOC(=O)C1CCCN(CC(=O)Nc2c(C(=O)OC)[nH]c3ccc(Br)cc23)C1 (stereo unspecified)	D3 antag -51.4
Cc1c(NC(=S)NC(=O)c2ccc(-c3ccc(Cl)cc3)o2)cccc1C(=O)O	D1 antagonist -30.8
C=CCNC(=O)CSc1nc2ccccc2c(=O)n1CCc1ccc(OC)c(OC)c1	none
CCOC(=O)C1CCCN(Cc2ccc(OCc3ccccc3)cc2)C1 (stereo unspecified)	D3 antag -61
COc1ccc(CCN(C)CCCN2CC(c3ccccc3)CC2=O)cc1OC (stereo unspecified)	D1 antagonist -39.3, D3 antag inconclusive
CCOC(=O)CCc1c(C)nc(SCCCn2c(=O)[nH]c3ccccc32)c(C#N)c1C	none
O=C(CN1CCN(CC(=O)Nc2ccccc2F)CC1)Nc1cccc(F)c1	none
CSc1ccc(/C=N/N2CCN(Cc3ccc(Cl)cc3)CC2)cc1	D3 antag -54.2
COc1ccccc1NC(=S)NNC(=O)c1ccc(O)cc1	D3 antag -83
CCc1nn(-c2ccccc2)c(=S)c2ccccc12	none
O=[N+]([O-])c1ccc(S(=O)(=O)Nc2cccc(-c3ccc(N4CCOCC4)nn3)c2)cc1	none
COc1ccc(N2CC(C(=O)NCCc3c[nH]c4ccccc34)CC2=O)cc1 (stereo unspecified)	none
CC(Sc1n[nH]c(=O)n1Cc1ccccc1)C(=O)NC1CCCCC1C (stereo unspecified)	none
COc1ccc(C2C(C(=O)Nc3ccccc3)=C(C)Nc3nc(SCC(=O)c4ccc(C)cc4)nn32)cc1 (stereo unspecified)	none (no result: D3 antag)
CC1=CC(C)(C)NC(=S)N1c1ccc(C)c(C)c1	D1 antagonist -31, D1 agonist 60
CCN(CC)c1ccc(NS(=O)(=O)c2ccc(-c3coc(C)n3)cc2)c(C)c1	D1 antagonist -33.6 (no result: D3 antag)
COC(=O)c1cc(OC)c(OC)cc1NC(=S)Nc1cccc(Cl)c1	D3 antag -65.8
O=C(NCc1ccc2c(c1)OCO2)c1ccc(CS(=O)(=O)c2ccc(Br)cc2)o1	D1 agonist 36 (no result: D1 PAM)
CNC(=O)OCN1C(=O)C2CC=CCC2C1=O (stereo unspecified)	none (no result: D1 antagonist, D1 agonist, D1 PAM)
CCOc1ccc(-n2ccnc(SCC(=O)Nc3ccc(OC)cc3OC)c2=O)cc1	none
COc1cccc(CNC(=O)CN(C)S(=O)(=O)c2ccc(Br)s2)c1	none
COc1ccc(-c2c(C)nn3c(C(F)(F)F)cc(-c4ccc(Br)cc4)nc23)cc1	none (no result: D3 antag)
O=C(Nc1c(-c2ccc3c(c2)OCO3)[nH][nH]c1=O)c1ccc2c(c1)OCO2	D3 antag -78 (no result: D1 antagonist, ERG-DNA inh, D1 agonist, D1 PAM)
Cn1cc(S(=O)(=O)CC(=O)N2CCCc3ccccc32)c2ccccc21	D1 antagonist -84.2 (no result: D1 PAM)

Screening results as filed in PubChem.
